The values that follow come from PubChem BioAssay (NCI).

SMILES strings stand for the structures. About 83,000 compounds went through this panel and 20% of them were active in at least one assay; those are over-represented in the sample as a whole.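 The test compound was applied at a single concentration to cells in 96-well plates for 48 hours, and percent growth was recorded.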 Values without a mark were called inactive. Activity calls are given as the source filed them. How the source made its calls: active means growth percent below 10; inactive means the rest.

Test systems include NCI-H23 lung; NCI-H226 lung; NCI-H322M lung; HOP-62 NSCLC; NCI-H460 lung; HOP-92 NSCLC; NCI-H522 lung; A549/ATCC NSCLC; 786-0 renal; COLO 205 colon; DU-145 prostate; K-562 leukemia; MALME-3M melanoma; MDA-MB-231 breast; RXF 393 renal; SF-268 CNS; SF-295 CNS; SF-539 CNS; UACC-257 melanoma; M14 melanoma.
Test in all cases: NCI-60 one-dose screen, 48 h (100 = growth as untreated, 0 = no growth, -100 = all killed)
Holding throughout (conditions): 10 µM unless noted

Regarding `O=C(c1cccc(N2CCOCC2)n1)c1c[nH]c2ccccc12`, the growth with NCI-H23 lung was 92.7%; in the assay with NCI-H226 lung it was 82.8%; in the assay with NCI-H322M lung, 97%; in the assay with HOP-62 NSCLC, 87.6%; in the assay with NCI-H460 lung, 86.7%; with HOP-92 NSCLC it was 92.8%. Moreover, the growth in the assay on NCI-H522 lung is 88.3%; in the assay on A549/ATCC NSCLC, 95.3%; in the assay on 786-0 renal, 98.7%; in the assay with COLO 205 colon, 107%; in the assay on DU-145 prostate it was 99.8%; with K-562 leukemia it was 103%. Besides, the growth is 95.1% in the assay with MALME-3M melanoma; 80.2% in the assay on MDA-MB-231 breast; 99% with RXF 393 renal; 94.1% in the assay on SF-268 CNS; 100% with SF-295 CNS; 88.9% with SF-539 CNS. Further, the figures for the growth in the assay with UACC-257 melanoma and in the assay on M14 melanoma were 87.7% and 94.8%, respectively.
With `C/C(=N\Nc1ccccc1)c1ccc(NC2=CC(=O)c3ccccc3C2=O)cc1`, the growth with NCI-H23 lung is 21.4%; in the assay on NCI-H226 lung, 80.8%; in the assay on NCI-H322M lung, 79%; in the assay with HOP-62 NSCLC it was 46.1%; in the assay on NCI-H460 lung, 23.5%; in the assay on HOP-92 NSCLC it was 113%. In addition, the growth is 42.9% in the assay with NCI-H522 lung; 48.5% in the assay with A549/ATCC NSCLC; 94.1% in the assay on 786-0 renal; 88.2% with COLO 205 colon; 50.7% with DU-145 prostate; 19.4% in the assay with K-562 leukemia. For the same molecule, the growth is -65% (active) with MALME-3M melanoma; 62.4% with MDA-MB-231 breast; 92.1% in the assay with RXF 393 renal; 64.4% with SF-268 CNS; 55.2% in the assay on SF-295 CNS; 92.9% in the assay with SF-539 CNS. Further, the growth in the assay on UACC-257 melanoma was 67.9%; in the assay on M14 melanoma, 26.3%.
`CCOC(=O)/C(=C(/C)NCC(C)C)c1cc(O)c(O)c2c(C)cc(=O)[nH]c12`: the growth in the assay with NCI-H23 lung is 51.4%; in the assay on NCI-H226 lung, 71.9%; in the assay with NCI-H322M lung, 62.5%; with HOP-62 NSCLC it was 38.2%; with NCI-H460 lung it was 23.1%; with HOP-92 NSCLC, 40.2%. The growth in the assay with NCI-H522 lung is 26.8%; in the assay on A549/ATCC NSCLC, 45.2%; in the assay with 786-0 renal it was 47.4%; in the assay with COLO 205 colon, 99.7%; in the assay with DU-145 prostate, 64.5%; in the assay on K-562 leukemia, 24.5%. Also, the growth in the assay with MALME-3M melanoma was 53.8%; in the assay on MDA-MB-231 breast, 61.3%; in the assay on RXF 393 renal, 83%; in the assay on SF-268 CNS, 24.1%; in the assay with SF-295 CNS it was 52.3%; in the assay with SF-539 CNS, 35.7%. Besides, the growth in the assay with UACC-257 melanoma is 83.5%; in the assay with M14 melanoma, 53.3%.
As to `COc1cc2c(c(OC)c1OC)C(=O)CC(c1cccc(C(=O)Nc3ccc(C#N)cc3)c1)O2` (stereo not given), the growth was 78.7% with NCI-H23 lung; 46.9% in the assay on NCI-H226 lung; 90.8% with NCI-H322M lung; 91.5% with HOP-62 NSCLC; 89.3% in the assay with NCI-H460 lung; 64.6% in the assay with HOP-92 NSCLC. The growth in the assay with NCI-H522 lung was 46.8%; with A549/ATCC NSCLC, 87.4%; in the assay on 786-0 renal, 90.4%; in the assay on COLO 205 colon, 85.8%; in the assay on DU-145 prostate, 88%; with K-562 leukemia, 42.2%. For the same molecule, the growth with MALME-3M melanoma is 96.9%; in the assay with MDA-MB-231 breast it was 73.5%; in the assay with RXF 393 renal it was 99.7%; in the assay with SF-268 CNS it was 88.9%; in the assay on SF-295 CNS it was 77%; in the assay on SF-539 CNS it was 93%. The growth in the assay with UACC-257 melanoma is 82.4%; with M14 melanoma, 72.1%.
Take `CC1(C)N=C(N)N=C(N)N1c1cc(Cl)ccc1Cl`: the growth in the assay with NCI-H23 lung was 74.4%; in the assay with NCI-H226 lung, 94.3%; in the assay with NCI-H322M lung, 119%; with HOP-62 NSCLC it was 92.8%; with NCI-H460 lung, 32.3%; with HOP-92 NSCLC it was 94%. The growth with NCI-H522 lung is 52.7%; in the assay on A549/ATCC NSCLC, 86.7%; in the assay on 786-0 renal it was 110%; in the assay with COLO 205 colon, 87.5%; in the assay with DU-145 prostate, 6.66% (active); with K-562 leukemia it was 71.2%. In addition, the growth was 125% in the assay on MALME-3M melanoma; 92.6% in the assay on MDA-MB-231 breast; 78.7% in the assay on RXF 393 renal; 75.1% in the assay on SF-268 CNS; 51.5% with SF-295 CNS; 85.8% in the assay on SF-539 CNS. Further, the growth is 94.7% in the assay with UACC-257 melanoma and 94% with M14 melanoma.
Consider `Cc1cccc(N=Nc2cccc(C)c2)c1`, for which the growth in the assay on NCI-H23 lung was 92.5%; in the assay with NCI-H226 lung, 100%; in the assay with NCI-H322M lung, 98.5%; with HOP-62 NSCLC it was 104%; in the assay on NCI-H460 lung it was 102%; in the assay on HOP-92 NSCLC, 85.9%. For the same molecule, the growth with NCI-H522 lung is 97.4%; in the assay on A549/ATCC NSCLC, 104%; with 786-0 renal, 116%; with COLO 205 colon it was 111%; in the assay on DU-145 prostate, 112%; with K-562 leukemia, 138%. The growth with MALME-3M melanoma was 100%; with MDA-MB-231 breast it was 86.4%; with RXF 393 renal it was 115%; in the assay with SF-268 CNS, 110%; in the assay with SF-295 CNS it was 97.9%; with SF-539 CNS, 110%. Also, the growth is 113% with UACC-257 melanoma and 108% with M14 melanoma.
Consider `O=c1ccc2ccc(OCCN3CCCCC3)cc2o1`, for which the growth in the assay with NCI-H23 lung is 98.4%; with NCI-H226 lung, 103%; in the assay with NCI-H322M lung it was 97%; in the assay on HOP-62 NSCLC, 84.5%; in the assay with NCI-H460 lung, 108%; with HOP-92 NSCLC it was -17.3% (active). Also, the growth is 86.6% in the assay on NCI-H522 lung; 98% in the assay with A549/ATCC NSCLC; 99.5% in the assay with 786-0 renal; 98.5% in the assay with COLO 205 colon; 118% with DU-145 prostate; -17.2% (active) with K-562 leukemia. Also, the growth was 107% in the assay with MALME-3M melanoma; 95.7% in the assay on MDA-MB-231 breast; 114% with RXF 393 renal; 110% in the assay on SF-268 CNS; 98.8% with SF-295 CNS; 106% in the assay on SF-539 CNS. The growth with UACC-257 melanoma is 89.3%; in the assay with M14 melanoma, 96.1%.
Regarding `C#CCOc1cccc(Nc2ncnc3cc(NC(=O)CCl)ccc23)c1`, the growth in the assay with NCI-H23 lung was -65% (active); with NCI-H226 lung it was -26.7% (active); in the assay on NCI-H322M lung it was -13.9% (active); with HOP-62 NSCLC it was -61.6% (active); in the assay with NCI-H460 lung, -55.3% (active); with HOP-92 NSCLC, -76.9% (active). Moreover, the growth was -76.1% (active) with NCI-H522 lung; -59.4% (active) in the assay on A549/ATCC NSCLC; -69.1% (active) in the assay with 786-0 renal; -79.9% (active) with COLO 205 colon; -77.1% (active) in the assay on DU-145 prostate; -43% (active) with K-562 leukemia. The growth in the assay on MALME-3M melanoma is -73.4% (active); in the assay on MDA-MB-231 breast, -78.9% (active); in the assay on RXF 393 renal it was -75.6% (active); in the assay with SF-268 CNS, -55.8% (active); with SF-295 CNS, -92.8% (active); with SF-539 CNS, -80.4% (active). Moreover, the growth is -43.3% (active) in the assay on UACC-257 melanoma and -56.1% (active) with M14 melanoma.
